# Source: PubChem BioAssay (NCI)
# About 83,000 compounds went through this panel and 20% of them were active in at least one assay; those are over-represented in the sample as a whole.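 Plates (96-well) were seeded with cells, treated with compound at one concentration, and incubated for 48 hours before percent growth was determined.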 Activity calls are given as the source filed them.
# Test system: HCT-15 colon
# Test: NCI-60 one-dose screen, 48 h (100 = growth as untreated, 0 = no growth, -100 = all killed)
# Conditions: 10 µM unless noted
# Experimental: Growth inhibition of the HCT-15 human tumor cell line is measured as a screen for anti-cancer activity. Cells are grown in 96 well plates and exposed to the test compound for 48 hours. Compounds are tested at a single concentration, which is 10^-5 M for most compounds. The reported endpoint is percent growth (GI% or GIPRCNT), where numbers from 0 - 100% represent growth inhibition, and numbers from -100% - 0 represent cell death. For example, a value of 40 represents 60% growth inhibition. A value of 0 means no net growth occurred over the course of the experiment. A value of -40 indicates 40% of cells at the beginning of the experiment died by the end of the experiment. A value of -100 means all cells are dead at the end of the experiment.
# NCI-60 Human Tumor Cell Lines Screen was performed using the standard one-dose NCI protocol, which is described in more detail at https://dtp.cancer.gov/discovery_development/nci-60/default.htm.
# Compounds with GIPRCNT values below 10 were considered active. Activity score was based on GIPRCNT using the following formula: […]
# Score is 0 for GIPRCNT values of 100 or above, 50 for GIPRCNT values of 0, and 100 for GIPRCNT values of -100.
row,SMILES,growth
1,O=C(Nc1ccc(-c2ccc3c(c2)NC(=O)/C3=C\c2ccc[nH]2)cc1)NC1CC1,88.3% (inactive)
2,O=C(CCN1CCCC1)Nc1ccc2c(NCCCCc3ccccc3)c3ccccc3nc2c1,17% (inactive)
3,C=C1C(=O)O[C@H]2[C@H]1CC/C(COC(=O)NCCc1c[nH]c3ccc(OC)cc13)=C\CC[C@@]1(C)O[C@@H]21,-54.7% (active)
4,COc1ccccc1/C(C)=N/NC(=O)CSc1nc2ccccc2c(=O)n1Cc1ccc(S(N)(=O)=O)cc1,97.6% (inactive)
5,O=C(Nc1ccc(F)cc1)Nc1ccc(NC(=O)c2cc(Cl)nc3ccccc23)cc1,98.7% (inactive)
6,CCCCN1C=CCN(CCCC)C1,90.2% (inactive)
7,O=S(=O)(NCCCNc1nccc(-c2c(-c3cccc(O)c3)nc3occn23)n1)c1ccc(Cl)cc1,98.7% (inactive)
8,COc1cc(F)c(/C=C/c2cc(/C=C/c3cc(OC)c(OC)cc3F)on2)cc1OC,82.1% (inactive)
9,N#CC(C#N)=Cc1cc2ccccc2nc1Oc1ccc(C(F)(F)F)cc1,85.1% (inactive)
10,C=C(C)[C@@H]1CC[C@]2(CN)CC[C@]3(C)[C@H](CC[C@@H]4[C@@]5(C)CCCNC(C)(C)[C@@H]5CC[C@]43C)[C@@H]12,-92.4% (active)
11,COc1ccc(/C=C/c2nc(Nc3cccc(NC(C)=O)c3)c3ccccc3n2)cc1,70.9% (inactive)
12,NS(=O)(=O)c1ccc(CCN2C(=O)C3C(C2=O)C2(Cl)C(Cl)=C(Cl)C3(Cl)C2(Cl)Cl)cc1 (stereo not given),90.5% (inactive)
13,C#CCNC(=O)[C@H](Cc1ccccc1)NC(=O)[C@]12CC[C@@H](C(=C)C)[C@@H]1[C@H]1CC[C@@H]3[C@@]4(C)CCC(=O)C(C)(C)[C@@H]4CC[C@@]3(C)[C@]1(C)CC2,70.7% (inactive)
14,COc1cc(C=O)ccc1OC1OC(COC(C)=O)C(OC(C)=O)C(OC(C)=O)C1OC(C)=O (stereo not given),99.3% (inactive)
15,O=[N+]([O-])CC(c1ccccc1)c1c[nH]c2ccccc12 (stereo not given),26.5% (inactive)
16,Cn1cc(-c2nc(-c3c[nH]c4c(Cl)nccc34)cs2)c2cc(F)ccc21,99.2% (inactive)
17,COc1cc2c(-c3cc4c(cc3CNCCc3ccc5c(c3)OCO5)OCO4)cccc2c(OC)c1O,59.4% (inactive)
18,CCCCCOc1ccc(/C=N/Nc2cc(C)nc3ccc(Cl)cc23)cc1,-93.8% (active)
19,CNC(=O)c1cccc(Cn2nc(C)c(NC(=O)c3ccc(COc4ccc(C(F)(F)F)cc4C)cc3)c2C)c1,55% (inactive)
20,C=C1C(=O)O[C@H]2[C@H]1CC/C(COC(=O)NCc1c[nH]c3ccc(F)cc13)=C\CC[C@@]1(C)O[C@@H]21,-63.9% (active)

row,SMILES,growth
1,O=C1Nc2cc(-c3ccc(NS(=O)(=O)c4ccccc4)cc3)ccc2/C1=C/c1ccc[nH]1,62.9% (inactive)
2,O=C(O)c1ccc2c(c1)C(=O)N(Cc1ccccc1)C2=O,99.9% (inactive)
3,COc1cc2nc(-c3ccc(C(F)(F)F)cc3)cc(OCCCN3CCCC3)c2cc1OC,13.1% (inactive)
4,NS(=O)(=O)c1ccc(CCN2C(=O)C=CC2=O)cc1,99.3% (inactive)
5,N/C(=N\C(N)=N\c1nc2ccccc2s1)c1cnccn1,11.6% (inactive)
6,CCN1Cc2nc3sc(C)c(C)c3c(=O)n2C=C1C,49.7% (inactive)
7,CCc1ccc(-c2cn3ccnc3c(-c3ccc4ncn(Cc5ccccc5)c4c3)n2)cc1,25.3% (inactive)
8,C=C1C(=O)O[C@H]2[C@H]1CC/C(CNC(=O)/C=C/c1ccccc1)=C\CC[C@@]1(C)O[C@@H]21,-72.7% (active)
9,OC(c1ccc(F)c(C(F)(F)F)c1)c1cnccc1NC1CCCCC1 (stereo not given),64.7% (inactive)
10,O=C(c1nc2ccccc2[nH]1)C1C(c2ccc(Br)cc2)C2CC3CCCC[C@H]3N2[C@@]12C(=O)Nc1cc(Cl)ccc12 (stereo not given in full),23.7% (inactive)
11,COc1cc(/C=C\c2cc(OC)c(OC)c(OC)c2)cc(NC(=O)/C=C/c2cc(OC)c(OC)c(OC)c2)c1OC,34.6% (inactive)
12,Cc1c(C)c([N+](=O)[O-])c(C)c([N+](=O)[O-])c1C,108% (inactive)
13,O=C(NCCc1ccccc1)Nc1ccc2cc3ccc(NC(=O)NCCc4ccccc4)cc3nc2c1,97.1% (inactive)
14,CN1CCN(CCNc2nccc(-c3c(-c4cccc(O)c4)nc4sccn34)n2)S1(=O)=O,50.6% (inactive)
15,CCNC(=O)Oc1ccc(/C(=C(\C)c2ccccc2)c2ccc(OCCN(CC)CC)cc2)cc1,16.5% (inactive)
16,COc1cc(/C=C/C(=O)c2nc3cc(F)ccc3nc2C)cc(OC)c1OC,48.1% (inactive)
17,O=C1c2ccccc2CCC12OC2c1cn(-c2ccccc2)nc1-c1ccc(Cl)cc1 (stereo not given),41.4% (inactive)
18,Nc1n[nH]c2cccc(C#Cc3cccc(C(=O)Nc4cccc(C(F)(F)F)c4)c3)c12,64.8% (inactive)
19,O=S(=O)(NCCNc1nccc(-c2c(-c3cccc(O)c3)nc3occn23)n1)c1ccc(Cl)cc1,113% (inactive)
20,O=C(/C=C(/C=C/c1coc2ccccc12)OB(F)F)/C=C/c1coc2ccccc12,95.1% (inactive)
